These results are taken from PubChem BioAssay (NCI).

Compounds without any hit were thinned out: in the full panel of roughly 83,000, 20% have a hit.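 Assay: single dose, 48 h. Readout: percent growth (0 = no net growth; negative = cell death). Active: <10.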 Values without a mark were called inactive. Active and inactive are the calls of the source.

Test systems include NCI-H23 lung; NCI-H226 lung; NCI-H322M lung; HOP-62 NSCLC; NCI-H460 lung; HOP-92 NSCLC; NCI-H522 lung; A549/ATCC NSCLC; 786-0 renal; COLO 205 colon.
Holding throughout (experiment): NCI-60 one-dose screen, 48 h (100 = growth as untreated, 0 = no growth, -100 = all killed)
What all share (conditions): 10 µM unless noted

With `CCOC(=O)CNP(=O)(OC[C@@H](Cc1ccccc1)NC(=O)c1cc2ccccc2s1)Oc1ccccc1` (some centres undefined), the growth is 81.1% in the assay on NCI-H23 lung; 93.2% in the assay with NCI-H226 lung; 93.3% with NCI-H322M lung; 85.3% with HOP-62 NSCLC; 72.7% in the assay on NCI-H460 lung; 69.3% with HOP-92 NSCLC. Besides, the growth was 71.7% with NCI-H522 lung, 64.8% in the assay with A549/ATCC NSCLC, 89.7% with 786-0 renal and 87.2% in the assay with COLO 205 colon.

`O=C1NCCC12CCN(c1c(Cl)cncc1-c1ccc(O)cc1)CC2`: the growth with NCI-H23 lung was 100%; in the assay with NCI-H226 lung, 83.9%; in the assay with NCI-H322M lung, 103%; in the assay with HOP-62 NSCLC, 112%; in the assay on NCI-H460 lung, 104%; with HOP-92 NSCLC, 114%. Moreover, the growth is 78% with NCI-H522 lung, 94.6% with A549/ATCC NSCLC, 100% in the assay on 786-0 renal and 105% in the assay on COLO 205 colon.

For `CN1C(=O)N(C)C2Nn3c(s/c(=C\c4ccc(C(F)(F)F)cc4)c3=O)=NC21` (centres undefined), the growth is 99.4% with NCI-H23 lung; 96.3% with NCI-H226 lung; 101% in the assay with NCI-H322M lung; 115% with HOP-62 NSCLC; 107% in the assay with NCI-H460 lung; 110% in the assay with HOP-92 NSCLC. Besides, the growth in the assay on NCI-H522 lung is 93.4%; in the assay with A549/ATCC NSCLC it was 104%; with 786-0 renal it was 105%; with COLO 205 colon it was 118%.

Turning to `COc1ccc(/C=N/NC(=O)CCN2c3ccccc3Sc3ccccc32)cc1`, the growth in the assay with NCI-H23 lung is 75.6%; with NCI-H226 lung, 86.5%; in the assay with NCI-H322M lung, 83.4%; with HOP-62 NSCLC, 75.3%; in the assay on NCI-H460 lung it was 85.4%; with HOP-92 NSCLC, 62.7%. Moreover, the growth in the assay on NCI-H522 lung was 62.1%; with A549/ATCC NSCLC, 77.6%; in the assay on 786-0 renal it was 91.5%; in the assay with COLO 205 colon it was 88.5%.

As for `CCN(c1ccc(Cl)cc1)c1nc(-c2ccc([N+](=O)[O-])cc2)cs1`, the growth in the assay with NCI-H23 lung is 92%; in the assay with NCI-H226 lung, 91.9%; in the assay on NCI-H322M lung, 86.7%; in the assay on HOP-62 NSCLC, 99.6%; in the assay with NCI-H460 lung it was 99.6%; in the assay with HOP-92 NSCLC, 83.6%. Besides, the growth in the assay on NCI-H522 lung is 82.8%; in the assay on A549/ATCC NSCLC, 97.6%; in the assay on 786-0 renal, 89%; in the assay with COLO 205 colon it was 113%.

Take `Oc1c(Cl)cc(Cl)cc1/C=N/Nc1nnc(N/N=C/c2cc(Cl)cc(Cl)c2O)c2ccccc12`: the growth in the assay on NCI-H23 lung is -20.6% (active); with NCI-H226 lung, -37.5% (active); in the assay on NCI-H322M lung, 21%; in the assay on HOP-62 NSCLC, 20.6%; in the assay on NCI-H460 lung, 0.0293% (active); with HOP-92 NSCLC, 13.9%. The growth with NCI-H522 lung is 14.1%; in the assay with A549/ATCC NSCLC, 22.8%; with 786-0 renal it was -22.2% (active); with COLO 205 colon it was 8.23% (active).

For the molecule `O=[N+]([O-])c1ccc(-c2nc(N3CCOCC3)c3c4c(sc3n2)CCCC4)cc1`, the growth is 88.8% in the assay on NCI-H23 lung; 85% with NCI-H226 lung; 96.3% in the assay on NCI-H322M lung; 82.4% in the assay with HOP-62 NSCLC; 107% with NCI-H460 lung; 111% in the assay on HOP-92 NSCLC. For the same molecule, the growth in the assay on NCI-H522 lung was 79.3%; in the assay with A549/ATCC NSCLC, 95.7%; with 786-0 renal, 93%; with COLO 205 colon, 90.9%.

Take `Clc1ccc(CNc2c3ccccc3nc3ccccc23)cc1`: the growth is 53% with NCI-H23 lung; 75.5% in the assay on NCI-H226 lung; 54.1% with NCI-H322M lung; 53% in the assay with HOP-62 NSCLC; 16.4% with NCI-H460 lung; 25.5% with HOP-92 NSCLC. Moreover, the growth in the assay with NCI-H522 lung was 66.5%; in the assay on A549/ATCC NSCLC, 39.3%; in the assay on 786-0 renal, 35.3%; in the assay with COLO 205 colon it was 8.58% (active).

For the molecule `Fc1ccc2[nH]cc(-c3nonc3-c3c[nH]c4ccc(Br)cc34)c2c1`, the growth was 24.4% in the assay with NCI-H23 lung; 53.6% with NCI-H226 lung; 35.9% in the assay on NCI-H322M lung; 9.17% (active) in the assay on HOP-62 NSCLC; 1.22% (active) in the assay on NCI-H460 lung; 22.4% in the assay on HOP-92 NSCLC. Also, the growth in the assay with NCI-H522 lung is -12.1% (active); in the assay on A549/ATCC NSCLC it was 19.5%; with 786-0 renal, 23.5%; in the assay with COLO 205 colon, -45.5% (active).

`COc1ccc(CC(C#N)c2cc3ccccc3[nH]2)cc1` (centres undefined): the growth with NCI-H23 lung was 87.1%; in the assay on NCI-H226 lung it was 90.6%; with NCI-H322M lung, 92.9%; in the assay with HOP-62 NSCLC, 89%; in the assay on NCI-H460 lung, 97.2%; in the assay on HOP-92 NSCLC, 49.7%. The growth with NCI-H522 lung was 84.3%; with A549/ATCC NSCLC it was 86.3%; in the assay on 786-0 renal, 94.7%; with COLO 205 colon, 99.8%.

On to `CC(=O)N(N=Nc1ccccc1)c1cccc2ccccc12`, for which the growth is 86.9% in the assay on NCI-H23 lung; 92.5% in the assay on NCI-H226 lung; 94.3% in the assay with NCI-H322M lung; 90.5% in the assay with HOP-62 NSCLC; 55.7% in the assay with NCI-H460 lung; 96.5% with HOP-92 NSCLC. In addition, the growth in the assay on NCI-H522 lung is 75.1%; in the assay with A549/ATCC NSCLC, 97.4%; in the assay on 786-0 renal it was 97.6%; in the assay with COLO 205 colon it was 91.9%.

For the molecule `CC1=NN(c2nc(SCC(=O)Nc3nc4ccc(C)cc4s3)nc(-c3ccccc3)c2C#N)C(=O)C1`, the growth in the assay on NCI-H23 lung was 105%; in the assay on NCI-H226 lung, 89.4%; with NCI-H322M lung, 96.7%; with HOP-62 NSCLC it was 86.4%; in the assay on NCI-H460 lung it was 100%; in the assay on HOP-92 NSCLC, 85%. Further, the growth in the assay with NCI-H522 lung is 91.1%; in the assay with A549/ATCC NSCLC, 107%; in the assay on 786-0 renal, 100%; in the assay with COLO 205 colon, 118%.

Regarding `CCOC(=O)c1cnc2ccccc2c1Cl`, the growth in the assay on NCI-H23 lung was 96.9%; in the assay on NCI-H226 lung, 99.2%; in the assay with NCI-H322M lung, 122%; in the assay with HOP-62 NSCLC it was 99.6%; in the assay on NCI-H460 lung, 93%; with HOP-92 NSCLC it was 70.4%. Besides, the growth was 92.1% in the assay on NCI-H522 lung, 104% in the assay with A549/ATCC NSCLC, 94.3% with 786-0 renal and 96.2% in the assay on COLO 205 colon.

As for `O=C1Nc2ccc(I)cc2C1=O`, the growth in the assay with NCI-H23 lung was 89.7%; in the assay on NCI-H226 lung, 92.8%; in the assay with NCI-H322M lung it was 107%; in the assay with HOP-62 NSCLC, 84.4%; with HOP-92 NSCLC, 104%; in the assay with NCI-H522 lung, 93.4%. Moreover, the growth with A549/ATCC NSCLC was 88.7%; in the assay on 786-0 renal, 109%; in the assay with COLO 205 colon, 88.9%.
